# Laboratory results reported in the supplement of paper PMC6992640.
# ± gives the standard deviation of the averaged measurements.
# Legend:
# Test in all cases: cell viability (% of vehicle); higher = less cytotoxic
# HCI01 [1] = cells of a triple-negative basal-like breast cancer xenograft; conditions: 1 µM; 72 h
# UCD52 [2] = cells of a triple-negative basal-like breast cancer xenograft; conditions: 1 µM; 72 h
# WHIM2 [3] = cells of a triple-negative basal-like breast cancer xenograft; conditions: 1 µM; 72 h
# WHIM30 [4] = cells of a triple-negative basal-like breast cancer xenograft; conditions: 1 µM; 72 h
# HCI01 [5] = conditions: 10 µM; 72 h
# HCI03 = cells of an ER-positive luminal breast cancer xenograft; conditions: 10 µM; 72 h
# HCI09 = cells of a triple-negative luminal androgen receptor type breast cancer xenograft; conditions: 10 µM; 72 h
# HCI11 = cells of an ER-positive luminal breast cancer xenograft; conditions: 10 µM; 72 h
# HCI13 = cells of an ER-positive luminal breast cancer xenograft; conditions: 10 µM; 72 h
# HCI16 = cells of a triple-negative basal-like breast cancer xenograft; conditions: 10 µM; 72 h
# UCD52 [6] = conditions: 10 µM; 72 h
# WHIM2 [7] = conditions: 10 µM; 72 h
# WHIM30 [8] = conditions: 10 µM; 72 h
Compound,cell viability (HCI01 [1]),cell viability (UCD52 [2]),cell viability (WHIM2 [3]),cell viability (WHIM30 [4]),cell viability (HCI01 [5]),cell viability (HCI03),cell viability (HCI09),cell viability (HCI11),cell viability (HCI13),cell viability (HCI16),cell viability (UCD52 [6]),cell viability (WHIM2 [7]),cell viability (WHIM30 [8])
COc1cc2c(Oc3ccc(NC(=O)C4(C(=O)Nc5ccc(F)cc5)CC4)cc3F)ccnc2cc1OCCCN1CCOCC1,89.1,48.2,71.2,70.2,35.4 ± 4.4,55,65.7 ± 32,52.7,60.2 ± 6.2,48,28 ± 2.1,50.1 ± 11,64.8 ± 15
CCCCc1oc2ccc(NS(C)(=O)=O)cc2c1C(=O)c1ccc(OCCCN(CCCC)CCCC)cc1.Cl [Dronedarone HCl],110,86.5,106,76.2,29.3 ± 12,48,24.4 ± 12,66.1,34.9 ± 1.1,46.6,30.9 ± 5.9,40.9 ± 14,33.3 ± 5.1
CC1(C)CCC(c2ccc(Cl)cc2)=C(CN2CCN(c3ccc(C(=O)NS(=O)(=O)c4ccc(NC(CCN5CCOCC5)CSc5ccccc5)c(S(=O)(=O)C(F)(F)F)c4)cc3)CC2)C1 (centres undefined) [ABT-263 (Navitoclax)],76.2,54.1,66.8,62.2,28 ± 2,44.2,21.8 ± 3.1,47.1,33.8 ± 0.76,29.6,36.5 ± 2.4,32.1 ± 4.1,35.2 ± 7.7
CCc1oc2ccccc2c1C(=O)c1cc(Br)c(O)c(Br)c1 [Benzbromarone],88.4,92.9,102,88.3,65.9 ± 49,103,33.8 ± 25,98,128 ± 29,97,76 ± 7.4,40.1 ± 12,95.1 ± 20
COc1cc(Nc2c(C#N)cnc3cc(OCCCN4CCN(C)CC4)c(OC)cc23)c(Cl)cc1Cl [Bosutinib (SKI-606)],61.1,30.4,55.4,68.4,48.4 ± 2.7,48,53.7 ± 33,101,71.4 ± 48,55.8,37.1 ± 4.8,36.7 ± 13,52.1 ± 9.3
CC1=CC(=O)c2ccccc2C1=O [Menadione],98.6,94.2,105,98.2,61.6 ± 55,51.9,31.3 ± 7.9,30.5,57.3 ± 4.9,57.6,30.5 ± 2.1,44.1 ± 10,138 ± 14
CN1CCC(COc2cnc(-c3cccc(Cn4nc(-c5cccc(C#N)c5)ccc4=O)c3)nc2)CC1,83.2,79.2,97.8,79.6,87.4 ± 46,45.7,15.5 ± 4.2,57.6,72.4 ± 35,,28 ± 5.6,34.3 ± 2.1,65.8 ± 4.3
COCCn1c2c([n+](Cc3cnccn3)c1C)C(=O)c1ccccc1C2=O.[Br-],29.6,21.3,21.1,27,85.5 ± 29,48.3,28.3 ± 3.6,60.2,68.9 ± 8.8,82.5,53.9 ± 8.2,55.5 ± 2.3,62.3 ± 5.1
CCN(CC)CCNC(=O)c1c(C)[nH]c(C=C2C(=O)Nc3ccc(F)cc32)c1C [Sunitinib],81.1,73,66,86.7,106 ± 39,134,71.8 ± 35,134,,125,61.8 ± 3.4,104 ± 68,37.9 ± 7.1
CCC1(c2ccccc2)C(=O)NCNC1=O [Primidone],,,,,78.1 ± 54,162,105 ± 2.9,90.6,134.7 ± 0.7,121,85.1 ± 8.9,100 ± 33,
O=C(Nc1ccccc1)c1ccccc1O [Salicylanilide],,,,,165 ± 40,133,143 ± 34,111,98.3 ± 6.3,153,123 ± 4.3,160 ± 20,
C1=C\COCc2cc(ccc2OCCN2CCCC2)Nc2nccc(n2)-c2cccc(c2)COC/1 [Pacritinib],70.5,49.1,77.3,47.3,28.9 ± 7.5,,25.9 ± 3.1,131,50.7 ± 7,133,35.1 ± 1.6,49.9 ± 4.6,50.7 ± 17
CCC1OC(=O)CC(O)C(C)C(OC2OC(C)C(OC3CC(C)(O)C(O)C(C)O3)C(N(C)C)C2O)C(CC=O)CC(C)C(=O)C=CC(C)=CC1COC1OC(C)C(O)C(OC)C1OC.O=C(O)C(O)C(O)C(=O)O (centres undefined) [Tylosin tartrate],,,,,75.1 ± 40,165,88.2 ± 5.5,82.3,97.3 ± 33,126,85.2 ± 5.8,110.8 ± 0.8,
CCc1cnn2c(NCc3ccc[n+]([O-])c3)cc(N3CCCCC3CCO)nc12 (centres undefined),46.8,29.2,38.1,34.9,38.1 ± 3.4,,62.5 ± 35,72.6,,92.9,42.1 ± 6.4,48.7 ± 12,66.2 ± 6.1
Cc1cnc(C(=O)O)c[n+]1[O-] [Acipimox],,,,,76.1 ± 45,159,98.5 ± 17,78.9,90.4 ± 3.8,103,79.6 ± 5.9,108 ± 1.4,
CCCc1cc(=O)[nH]c(=S)[nH]1 [Propylthiouracil],,,,,70.4 ± 44,153,100 ± 12,97.8,143 ± 30,120,91.2 ± 3.8,100 ± 38,
CC(=O)Nc1ccccc1 [Acetanilide],,,,,76.6 ± 44,163,99.2 ± 7.3,81.8,110 ± 8.1,138,75.2 ± 13,126 ± 14,
NC(=O)c1cnccn1 [Pyrazinamide],,,,,66.5 ± 42,126,90.8 ± 15,93.8,99.7 ± 1.4,98.9,85.8 ± 0.98,90.2 ± 30,
CCN1CCN(C(=O)NC(C(=O)NC2C(=O)N3C(C(=O)O)=C(CSc4nnnn4C)CSC23)c2ccc(O)cc2)C(=O)C1=O (centres undefined) [Cefoperazone],,,,,110.1 ± 0.54,158,120 ± 16,132,174 ± 9.6,104,131 ± 18,108 ± 22,

Compound,cell viability (HCI01 [1]),cell viability (UCD52 [2]),cell viability (WHIM2 [3]),cell viability (WHIM30 [4]),cell viability (HCI01 [5]),cell viability (HCI03),cell viability (HCI09),cell viability (HCI11),cell viability (HCI13),cell viability (HCI16),cell viability (UCD52 [6]),cell viability (WHIM2 [7]),cell viability (WHIM30 [8])
Cc1nc(=O)c2cc(CN(C)c3ccc(C(=O)NC(CCC(=O)O)C(=O)O)s3)ccc2[nH]1 (centres undefined) [Raltitrexed],,,,,93.9 ± 5.5,122,104 ± 27,86.9,95.59 ± 0.3,99,106 ± 4,116 ± 2,
CC(O)C(=O)O.CC(O)C(=O)O.CN1CCN(c2ccc3c(c2)NC(=C2C(=O)N=c4cccc(F)c4=C2N)N3)CC1 [Dovitinib Dilactic acid],103,89.6,96.9,77.8,43.1 ± 5.7,,19.9 ± 0.23,66,79 ± 2.3,44.4,21.9 ± 2.9,52.2 ± 12,
NC(=O)OCC(COC(N)=O)c1ccccc1 [Felbamate],,,,,71.2 ± 42,137,90.7 ± 10,95.3,103 ± 8.3,101,81.2 ± 7.7,99.5 ± 11,
COc1cccc2c1C(=O)c1c(O)c3c(c(O)c1C2=O)CC(O)(C(=O)CO)CC3OC1CC(N)C(O)C(C)O1.Cl (centres undefined) [Epirubicin HCl],105,35.9,22.2,46.4,56.2 ± 19,,26.2 ± 13,50.5,,35.4,22.7 ± 4,29.1 ± 15,50.8 ± 12
CCOC(=O)c1c(C)n(C)c2ccc(O)cc12 [Mecarbinate],,,,,72.1 ± 43,152,111 ± 4.2,90.9,135 ± 14,115,87.3 ± 3.8,99.6 ± 22,
Cc1c(OCC(F)(F)F)ccnc1CS(=O)c1nc2ccccc2[n-]1.[Na+] (centres undefined) [Lansoprazole sodium],,,,,181 ± 1.4,145,124 ± 9,163,135 ± 5.7,152,138.2 ± 0.31,143 ± 9.9,
OCCN1CC(O)C(O)C(O)C1CO (centres undefined) [Miglitol],,,,,68.9 ± 43,136,99.2 ± 8.7,92.4,113 ± 0.17,116,86.2 ± 7.9,95.7 ± 50,
CCN(CC)C(=O)C1(c2ccccc2)CC1CN.Cl (centres undefined) [Milnacipran HCl],,,,,68.6 ± 44,137,96.4 ± 9.2,98.1,127 ± 14,105,86.4 ± 1.7,93.8 ± 47,
Cc1c(OCC(F)(F)F)ccnc1CS(=O)c1nc2ccccc2[nH]1 (centres undefined) [Lansoprazole],,,,,170 ± 24,160,97.4 ± 32,128,142 ± 24,144,190 ± 5.9,,
CC(=O)C1(O)Cc2c(O)c3c(c(O)c2C(OC2CC(N)C(O)C(C)O2)C1)C(=O)c1ccccc1C3=O.Cl (centres undefined) [Idarubicin HCl],,32.5,28.8,41.2,37.5 ± 5.3,67.6,28.4 ± 1.2,27.8,47.1 ± 3.2,32.1,31.4 ± 6.4,29.3 ± 9.9,44.7 ± 14
O=c1[nH]cc(F)c(=O)[nH]1 [Fluorouracil (Adrucil)],,,,,136 ± 18,112,75.1 ± 7.2,167,81.1 ± 6,151,139.3 ± 0.23,106 ± 20,
COC(=O)Nc1nc2ccc(Sc3ccccc3)cc2[nH]1 [Fenbendazole],,,,,193 ± 48,129,182 ± 25,129,155 ± 32,153,121.4 ± 0.081,142 ± 20,
CC(C)(C)C(=O)OCOP(=O)(COCCn1cnc2c(N)ncnc21)OCOC(=O)C(C)(C)C [Adefovir Dipivoxil],,,,,109 ± 43,148,62.7 ± 38,105,43.6 ± 9.2,129,101 ± 9.6,50.6 ± 3.7,
CC(C)c1nc(N(C)S(C)(=O)=O)nc(-c2ccc(F)cc2)c1C=CC(O)CC(O)CC(=O)[O-].CC(C)c1nc(N(C)S(C)(=O)=O)nc(-c2ccc(F)cc2)c1C=CC(O)CC(O)CC(=O)[O-].[Ca+2] (centres undefined) [Rosuvastatin Calcium],96.2,83.1,83.4,84.8,109 ± 2.8,115,112 ± 44,,126 ± 30,117,50.8 ± 4.2,44.1 ± 6.8,88.4 ± 11
COc1cc(Cc2cnc(N)nc2N)cc(OC)c1OC [Trimethoprim],,,,,78.3 ± 37,144,91.1 ± 7.9,93,117 ± 22,120,95.4 ± 7.4,118 ± 7.3,
NS(=O)(=O)c1cc2c(cc1Cl)NC(C(Cl)Cl)NS2(=O)=O (centres undefined) [Trichlormethiazide],,,,,104 ± 57,164,98.053 ± 0.0031,89.9,129.2 ± 0.42,186,142 ± 9.3,141 ± 8.7,
O=c1cc[nH]c(=O)[nH]1 [Uracil],,,,,120 ± 20,139,116 ± 28,98.8,64.47 ± 0.33,116,101 ± 7,135 ± 11,
O=C(c1cc(Cc2n[nH]c(=O)c3ccccc23)ccc1F)N1CCN(C(=O)C2CC2)CC1,,,,,166 ± 50,112,72.2 ± 9.9,129,103 ± 5.2,166,117 ± 16,105 ± 6.3,
